In the supplement of paper PMC12024424:
Where a name gives a salt, the structure may show the parent alone.

Assays:
[1] = tested on: Staphylococcus aureus Sa2 (MRSA, cystic fibrosis isolate); assay: growth reduction vs untreated control (OD550); higher = stronger antibacterial activity; conditions: 0.1 mM; 24 h
Description: (§1)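 Single-dose screen of the MedChem Express Drug Repurposing Library (0.1 mM, 1% DMSO) against planktonic MRSA S. aureus Sa2 (CF isolate) in TSB in 96-well plates, 37 °C aerobic, 24 h. Assays were run in triplicate and repeated twice.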

[2] = tested on: Staphylococcus aureus Sa2 (MRSA, cystic fibrosis isolate); assay: growth reduction vs untreated control (viable cell count); higher = stronger antibacterial activity; extreme values may be limits of the assay; conditions: 0.1 mM; 24 h
Description: as §1

Compound	growth reduction [1] [%]	growth reduction [2] [%]
Cc1ccc(-n2[nH]c(C)c(N=Nc3cccc(-c4cccc(C(=O)O)c4)c3O)c2=O)cc1C [Eltrombopag]	96.5	100
C[C@H](CCC(=O)O)[C@H]1CC[C@H]2[C@@H]3[C@H](O)C[C@@H]4C[C@H](O)CC[C@]4(C)[C@H]3CC[C@]12C [Chenodeoxycholic Acid]	99	99
O=C1[C@H](CC[C@H](O)c2ccc(F)cc2)[C@@H](c2ccc(O)cc2)N1c1ccc(F)cc1 [Ezetimibe]	91.7	91
CCN1CCN(c2ccc(Nc3cc(N(C)C(=O)Nc4c(Cl)c(OC)cc(OC)c4Cl)ncn3)cc2)CC1 [Infigratinib]	100	100
CCCCc1nc(-c2ccc(OCCCN(CC)CC)cc2)cn1-c1ccc(Oc2ccc(Cl)cc2)cc1 [Azeliragon]	100	100
CCN1CCN(Cc2ccc(-c3cc4c(N[C@H](C)c5ccccc5)ncnc4[nH]3)cc2)CC1	100	100
CC(C)(C)OC(=O)N[C@H]1CCCCC/C=C\[C@@H]2C[C@@]2(C(=O)NS(=O)(=O)C2CC2)NC(=O)[C@@H]2C[C@@H](OC(=O)N3Cc4cccc(F)c4C3)CN2C1=O [Danoprevir]	99.9	100
COCCNCCc1cccc(Nc2ncc3c(n2)-c2ccccc2[C@H](c2ccccc2F)C3)c1 [Derazantinib]	100	100
O=c1nc(OC[C@@H]2COCCO2)cc2n1CCc1cc(C#CC3CC3)ccc1-2	96.2	93
C=C1CC[C@H](O)C/C1=C/C=C1\CCC[C@]2(C)[C@@H]([C@H](C)/C=C/[C@H](C)C(C)C)CC[C@@H]12 [Vitamin D2]	100	100
Cn1cc(-c2ccncc2)c(-c2ccc(OCc3ccc4ccccc4n3)cc2)n1 [Mardepodect]	100	93
C[C@H](CCC(=O)O)[C@H]1CC[C@H]2[C@@H]3CC[C@@H]4C[C@H](O)CC[C@]4(C)[C@H]3C[C@H](O)[C@]12C [Deoxycholic acid]	98.3	100
OCCN1CCN(CCCN2c3ccccc3Sc3ccc(Cl)cc32)CC1 [Perphenazine]	100	100
CC(=O)c1cc2c(o1)C(=O)c1ccccc1C2=O [Napabucasin]	100	100
CCN(CC)CCOc1ccc(/C(=C(/Cl)c2ccccc2)c2ccccc2)cc1 [Enclomiphene (citrate)]	100	100
CC(C)(C)CC(C)(C)c1ccc(OCCOCC[N+](C)(C)Cc2ccccc2)cc1 [Benzethonium chloride]	100	100
Nc1ccn([C@@H]2O[C@H](CO)[C@@H](O)C2(F)F)c(=O)n1 [Gemcitabine]	100	100
C=CC(=O)N1CC[C@@H](Oc2nc(Nc3ccc(N4CCC(N5CCN(C)CC5)CC4)cc3)c(C(N)=O)nc2CC)C1 [Naquotinib (mesylate)]	99.6	100
CSc1ccc2c(c1)N(CCC1CCCCN1C)c1ccccc1S2 (centres undefined) [Thioridazine (hydrochloride)]	100	100
CCCc1nc2c(C)cc(-c3nc4ccccc4n3C)cc2n1Cc1ccc(-c2ccccc2C(=O)O)cc1 [Telmisartan]	91.8	100
C/C=C(/C(=C/C)c1ccc(O)cc1)c1ccc(O)cc1 [Dienestrol]	99.7	92
C=CCNc1c(O)cc2c(O)c1C[C@@H](C)C[C@H](OC)[C@H](O)[C@@H](C)/C=C(\C)[C@H](OC(N)=O)[C@@H](OC)/C=C\C=C(/C)C(=O)N2 [Retaspimycin (Hydrochloride)]	100	100
Clc1ccc(C(Cn2ccnc2)OCc2ccc(Sc3ccccc3)cc2)c(Cl)c1 (centres undefined) [Fenticonazole (Nitrate)]	100	100
CC(C)N(CCCCOCC(=O)NS(C)(=O)=O)c1cnc(-c2ccccc2)c(-c2ccccc2)n1 [Selexipag]	100	100
OCCN1CCN(CC/C=C2/c3ccccc3Sc3ccc(Cl)cc32)CC1 [Zuclopenthixol]	100	100
CS(=O)(=O)c1cc(F)cc2c3c(n(Cc4ccc(Cl)cc4)c12)[C@@H](CC(=O)O)CC3 [Laropiprant]	96.1	99
O=c1[nH]cc(F)c(=O)[nH]1 [5-Fluorouracil]	97.1	100
Clc1ccc(CSC(Cn2ccnc2)c2ccc(Cl)cc2Cl)cc1 (centres undefined) [Sulconazole (mononitrate)]	100	100
Cc1ccc(NC(=O)C2(c3ccc4c(c3)OC(F)(F)O4)CC2)nc1-c1cccc(C(=O)O)c1 [Lumacaftor]	92.9	96
COc1c(-c2ccc3cc(NS(C)(=O)=O)ccc3c2)cc(-n2ccc(=O)[nH]c2=O)cc1C(C)(C)C [Dasabuvir]	–	93
